PubChem BioAssay
Activity calls are given as the source filed them.

Columns and labels:
[1] = molecular target: Albumin (Bos taurus) (UniProt P02769); experiment: compounds binding labelled BSA control protein – biochemical, small-molecule microarray, Alexa647 label, 635/667 nm fluorescence, artefact control for SMM control protein annotation, profiling panel (AID 1118); conditions: BSA-A647 binding, fluorescence 635 nm, higher = more signal;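 also: score merges 667 nm emission intensity and signal-to-noise per printed compound spot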
Sequence of Albumin (Bos taurus) (P02769 whole entry, looked up): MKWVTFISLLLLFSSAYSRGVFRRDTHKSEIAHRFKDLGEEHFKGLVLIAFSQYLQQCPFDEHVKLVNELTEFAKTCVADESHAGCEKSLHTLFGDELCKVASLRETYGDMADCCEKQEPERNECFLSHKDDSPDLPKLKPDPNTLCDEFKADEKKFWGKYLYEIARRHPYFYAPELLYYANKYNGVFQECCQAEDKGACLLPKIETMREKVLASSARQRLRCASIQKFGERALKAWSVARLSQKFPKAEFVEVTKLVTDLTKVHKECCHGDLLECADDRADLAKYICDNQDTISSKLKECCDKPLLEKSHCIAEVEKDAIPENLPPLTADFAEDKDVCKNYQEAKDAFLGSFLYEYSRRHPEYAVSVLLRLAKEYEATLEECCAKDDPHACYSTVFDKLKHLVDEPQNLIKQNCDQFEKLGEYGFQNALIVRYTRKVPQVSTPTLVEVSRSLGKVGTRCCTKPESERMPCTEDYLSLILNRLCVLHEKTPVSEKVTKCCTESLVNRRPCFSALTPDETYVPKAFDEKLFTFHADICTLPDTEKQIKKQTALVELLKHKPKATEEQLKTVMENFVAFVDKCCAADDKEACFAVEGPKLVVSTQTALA

[2] = probe aXIP binding to arrayed compounds – biochemical, NeuroSMM set, 635/667 nm fluorescence, primary screen (AID 1119); conditions: small-molecule microarray, higher = more signal, called active from +8 up or from −8 down;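 also: probe is the protein aXip251-270 applied at 1 µg/mL to compound-printed slides; binding of probe to printed compounds measured as 667 nm fluorescence plus signal to noise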
[3] = probe aNOTCH3 binding on compound microarray – biochemical, small-molecule microarray, 635/667 nm fluorescence, primary screen (AID 1120); conditions: higher = more signal;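 also: probe is a biotin-tagged antibody raised against NOTCH3 rather than NOTCH3 protein; score merges spot fluorescence near 667 nm with spot signal to noise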
[4] = probe aNOTCH2 binding on compound microarray – biochemical, small-molecule microarray, 635/667 nm fluorescence, primary screen (AID 1121); conditions: higher = more signal;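 also: score merges feature fluorescence read at 667 nm with its signal to noise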
[5] = molecular target: Carbonic anhydrase 2 (Homo sapiens) (UniProt P00918); experiment: compounds binding carbonic anhydrase 2 – biochemical, small-molecule microarray, Alexa647-labelled CAII, profiling panel (AID 1122); conditions: CAII-A647 binding fluorescence, higher = more signal
[6] = COS7 lysate on small-molecule microarray, probe aHis, 635 nm (AID 1123); conditions: COS7 cell lysate, fluorescence, higher = more signal;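 also: z-score combines 667nm fluorescence intensity with signal-to-noise per printed compound spot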
[7] = probe aLAP1 signal on lysate-treated microarray – cell lysate, small-molecule microarray, COS7 lysate, primary screen (AID 1124); conditions: probe aLAP1, fluorescence, higher = more signal;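 also: lysate comes from COS7 cells expressing LAP1 and is applied at 0.3 µg/mL; score merges spot fluorescence near 667 nm with signal-to-noise over triplicate slides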
[8] = test system: Sam68 (KHDRBS1); experiment: compounds binding KHDRBS1 protein – biochemical, small-molecule microarray, 635 nm fluorescence, primary screen (AID 1125); conditions: higher = more signal;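 also: score merges 667 nm channel intensity with signal to noise over triplicate slides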
[9] = test system: Chordin-like protein 2 (CHRDL2); experiment: compounds binding chordin-like 2 – biochemical, small-molecule microarray, 635 nm fluorescence, primary screen (AID 1126); conditions: fluorescence 635 nm, higher = more signal;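 also: printed compound slides probed with Chrdl2 protein at 4 µg/mL for 1 h at 4 C; score merges 667 nm emission intensity with signal to noise over three replicate slides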
[10] = molecular target: Concanavalin-A (Canavalia ensiformis) (UniProt P02866); experiment: compounds binding concanavalin A lectin – biochemical, small-molecule microarray, Alexa647 label, 635 nm, artefact control for SMM control protein annotation, primary screen (AID 1127); conditions: ConA-A647 binding fluorescence, higher = more signal;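 also: z combines 667 nm emission intensity with signal-to-noise across three replicate slides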
Sequence of Concanavalin-A (Canavalia ensiformis) (P02866 whole entry, looked up): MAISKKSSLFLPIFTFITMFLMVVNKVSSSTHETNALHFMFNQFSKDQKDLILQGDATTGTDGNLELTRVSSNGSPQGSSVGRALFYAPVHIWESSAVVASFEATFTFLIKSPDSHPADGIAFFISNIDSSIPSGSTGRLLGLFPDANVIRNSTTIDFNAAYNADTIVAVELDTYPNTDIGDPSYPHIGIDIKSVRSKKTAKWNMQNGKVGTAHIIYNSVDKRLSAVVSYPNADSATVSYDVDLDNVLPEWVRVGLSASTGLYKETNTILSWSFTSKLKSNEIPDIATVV

[11] = compounds binding Alexa647 anti-His antibody – biochemical, small-molecule microarray, 635 nm fluorescence, artefact control for SMM control protein annotation, primary screen (AID 1128); conditions: higher = more signal;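 also: score merges feature fluorescence with signal-to-noise for each printed compound spot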
[12] = test system: Human papillomavirus type 1a E7 protein (residues 1-88); experiment: HPV1a E7 small-molecule binders, primary screen, biochemical, small-molecule microarray, residues 1-88, 635 nm (AID 1129); conditions: small-molecule microarray binding, fluorescence 635 nm; higher = more signal
[13] = molecular target: Focal adhesion kinase 1 (Homo sapiens) (UniProt Q05397); experiment: PTK2 protein binding on printed compound slides – biochemical, small-molecule microarray, 635/667 nm fluorescence, BSA, DTT, primary screen (AID 1130); conditions: 635 nm fluorescence, higher = more signal;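 also: composite of spot emission at 667 nm and signal to noise over triplicate slides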
Sequence of Focal adhesion kinase 1 (Homo sapiens) (Q05397 whole entry, looked up): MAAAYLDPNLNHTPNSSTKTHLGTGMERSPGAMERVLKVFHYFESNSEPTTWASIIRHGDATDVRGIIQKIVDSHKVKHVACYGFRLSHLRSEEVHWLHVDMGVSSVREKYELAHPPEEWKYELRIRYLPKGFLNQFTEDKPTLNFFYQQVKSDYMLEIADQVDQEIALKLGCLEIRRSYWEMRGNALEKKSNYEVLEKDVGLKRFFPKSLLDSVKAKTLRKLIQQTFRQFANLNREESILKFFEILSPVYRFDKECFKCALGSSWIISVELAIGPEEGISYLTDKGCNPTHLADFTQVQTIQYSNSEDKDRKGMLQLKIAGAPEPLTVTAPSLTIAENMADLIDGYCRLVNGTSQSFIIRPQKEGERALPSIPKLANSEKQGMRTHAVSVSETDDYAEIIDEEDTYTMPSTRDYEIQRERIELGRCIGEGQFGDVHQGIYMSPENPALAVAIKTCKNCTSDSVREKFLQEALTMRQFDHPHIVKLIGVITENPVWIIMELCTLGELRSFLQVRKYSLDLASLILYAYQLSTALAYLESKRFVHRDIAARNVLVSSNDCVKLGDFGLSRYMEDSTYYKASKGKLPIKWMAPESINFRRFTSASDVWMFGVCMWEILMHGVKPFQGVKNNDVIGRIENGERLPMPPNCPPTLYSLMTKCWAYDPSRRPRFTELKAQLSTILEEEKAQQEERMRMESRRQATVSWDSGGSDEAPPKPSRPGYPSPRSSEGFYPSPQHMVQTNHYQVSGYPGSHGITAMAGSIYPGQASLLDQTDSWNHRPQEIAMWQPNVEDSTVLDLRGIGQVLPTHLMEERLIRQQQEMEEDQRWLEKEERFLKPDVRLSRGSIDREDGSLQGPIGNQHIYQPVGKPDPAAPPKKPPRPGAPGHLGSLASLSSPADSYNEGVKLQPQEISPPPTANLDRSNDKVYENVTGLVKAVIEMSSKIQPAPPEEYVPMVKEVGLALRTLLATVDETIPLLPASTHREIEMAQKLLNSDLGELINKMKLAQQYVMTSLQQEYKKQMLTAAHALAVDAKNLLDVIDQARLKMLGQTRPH

[14] = test system: Fibrinogen (Alexa647-labelled); experiment: Alexa647-fibrinogen binding to printed small molecules – biochemical, small-molecule microarray, 635/667 nm fluorescence, artefact control for SMM control-protein annotation, profiling panel (AID 1131); conditions: fibrinogen-A647 binding fluorescence, higher = more signal;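 also: z-score merges 667 nm fluorescence with per-spot signal-to-noise over triplicate slides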
[15] = molecular target: Follistatin (Homo sapiens) (UniProt P19883); experiment: FST protein binding to printed compounds – biochemical, small-molecule microarray, 635/667 nm fluorescence, primary screen (AID 1132); conditions: 635 nm fluorescence, higher = more signal
Sequence of Follistatin (Homo sapiens) (P19883 whole entry, looked up): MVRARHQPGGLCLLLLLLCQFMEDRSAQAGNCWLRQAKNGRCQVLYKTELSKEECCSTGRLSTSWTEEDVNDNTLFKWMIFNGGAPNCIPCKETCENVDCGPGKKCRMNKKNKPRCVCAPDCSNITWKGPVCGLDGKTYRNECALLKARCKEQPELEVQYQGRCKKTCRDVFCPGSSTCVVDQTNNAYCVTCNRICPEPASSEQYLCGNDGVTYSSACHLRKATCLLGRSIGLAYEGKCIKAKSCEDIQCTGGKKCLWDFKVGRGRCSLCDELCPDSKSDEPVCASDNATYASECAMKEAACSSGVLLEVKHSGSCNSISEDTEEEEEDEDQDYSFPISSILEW

[16] = molecular target: Fibroblast growth factor 2 (Homo sapiens) (UniProt P09038); experiment: basic fibroblast growth factor binding to printed compounds – biochemical, small-molecule microarray, 635/667 nm fluorescence, primary screen (AID 1133); conditions: FGF2, fluorescence 635/667, higher = more signal
Sequence of Fibroblast growth factor 2 (Homo sapiens) (P09038 whole entry, looked up): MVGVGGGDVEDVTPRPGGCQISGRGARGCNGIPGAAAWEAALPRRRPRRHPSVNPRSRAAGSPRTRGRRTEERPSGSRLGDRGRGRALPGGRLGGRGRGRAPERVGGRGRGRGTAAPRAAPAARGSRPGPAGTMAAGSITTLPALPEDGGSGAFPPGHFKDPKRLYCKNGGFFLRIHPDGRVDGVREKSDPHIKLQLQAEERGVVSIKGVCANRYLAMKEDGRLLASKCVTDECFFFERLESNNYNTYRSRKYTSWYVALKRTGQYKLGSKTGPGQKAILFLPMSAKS

[17] = JC-1 mitochondrial potential readout, lung cancer cells – cell-based, A549, JC-1 fluorescence, basal, 24 h, 100 nL, profiling panel (AID 1138); conditions: higher = more signal;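 also: A549 lung adenocarcinoma cells under basal conditions with no added stimulus; test concentration not given here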
[18] = test system: Lefty1; experiment: Lefty1 protein binding to printed compounds – biochemical, small-molecule microarray, 635/667 nm fluorescence, primary screen (AID 1139); conditions: fluorescence 635/667, higher = more signal
[19] = test system: wheat germ agglutinin (Triticum aestivum), Alexa647-labelled; experiment: Alexa647-WGA lectin binding to printed small molecules – biochemical, small-molecule microarray, 635/667 nm fluorescence, artefact control for SMM control-protein annotation, profiling panel (AID 1140); conditions: WGA-A647 binding, 635 nm fluorescence, higher = more signal;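 also: score merges 667 nm feature emission with signal to noise over triplicate slides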
[20] = molecular target: Luciferin 4-monooxygenase (Photinus pyralis) (UniProt P08659); experiment: inhibition of purified Photinus pyralis luciferase – biochemical, luminescence, purified enzyme, 2006 set, primary screen (AID 1141); conditions: purified firefly luciferase, SteadyGlo luminescence, 30 min; higher = more signal, called active from +8 up or from −8 down;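 also: cell-free assay with purified firefly luciferase at 100 ng per well in PBS; test concentration not given here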
Sequence of Luciferin 4-monooxygenase (Photinus pyralis) (P08659 whole entry, looked up): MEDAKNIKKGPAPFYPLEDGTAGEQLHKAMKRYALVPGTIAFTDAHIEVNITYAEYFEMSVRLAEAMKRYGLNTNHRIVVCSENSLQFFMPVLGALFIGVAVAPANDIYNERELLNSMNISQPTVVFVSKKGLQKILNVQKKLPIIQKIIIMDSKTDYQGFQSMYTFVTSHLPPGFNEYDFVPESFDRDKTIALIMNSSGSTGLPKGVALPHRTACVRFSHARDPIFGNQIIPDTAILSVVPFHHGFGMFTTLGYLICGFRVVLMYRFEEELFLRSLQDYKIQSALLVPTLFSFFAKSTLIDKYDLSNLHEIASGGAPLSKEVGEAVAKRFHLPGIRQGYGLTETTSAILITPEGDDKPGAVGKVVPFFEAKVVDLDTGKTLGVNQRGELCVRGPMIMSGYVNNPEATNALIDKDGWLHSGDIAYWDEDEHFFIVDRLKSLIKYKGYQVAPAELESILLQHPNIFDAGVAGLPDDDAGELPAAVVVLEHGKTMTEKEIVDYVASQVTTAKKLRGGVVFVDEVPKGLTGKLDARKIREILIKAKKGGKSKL

SMILES | composite z-score [1] | composite Z-score [2] | composite z-score [3] | composite z-score [4] | composite z-score [5] | composite z-score [6] | composite z-score [7] | composite z-score [8] | composite z-score [9] | composite z-score [10] | composite z-score [11] | composite z-score [12] | composite z-score [13] | composite z-score [14] | composite z-score [15] | composite z-score [16] | z-score [17] | composite z-score [18] | composite z-score [19] | z-score [20]
CO[C@H]1O[C@H](CO)[C@@H](OC(=O)Nc2ccc3c(c2)OCO3)[C@H](OC(=O)c2cc3ccccc3[nH]2)[C@H]1OC(=O)c1cc2ccccc2[nH]1 | 0.429 | 0.993 (inactive) | -0.0932 | -0.0875 | 0.402 | -0.0481 | 0.0757 | 0.12 | 0.725 | -0.391 | 0.935 | -0.174 | 0.622 | -0.3 | 0.372 | 0.791 | -1.56 | 0.366 | -0.0971 | -2.78 (inactive)
CC(c1ccccc1)C(O)C1C=CC2C(=O)N(c3ccccc3)C(=O)C2N1Nc1ccc([N+](=O)[O-])cc1 (stereo not given) | 0.903 | -0.122 (inactive) | 0.158 | -0.0211 | 0.526 | 2.95 | 0.0001 | 1.05 | -0.661 | 1.12 | 1.75 | 1.25 | 0.605 | 1.03 | 1.03 | 0.328 | -0.915 | 0.44 | 0.783 | 1.58 (inactive)
COc1cc(CO)cc(I)c1O[C@H]1C=C(C(=O)NCCO)C[C@@H](NCc2ccc(F)cc2)[C@@H]1O | -1.03 | 0.328 (inactive) | -0.118 | -0.148 | 0.223 | 0.369 | 0.205 | 0.352 | 0.306 | 0.0901 | -1 | 0.822 | -0.123 | 0.619 | 0.951 | 1.03 | 1.18 | 1.01 | 0.518 | -0.0701 (inactive)
COc1ccc([Si](C)(C)[C@@H]2[C@@H](CC(=O)N(CCO)Cc3ccccc3)O[C@]3(C(=O)N(Cc4cccc(N5CCOC5=O)c4)c4ccccc43)[C@H]2C)cc1 | -0.256 | 1.28 (inactive) | -0.269 | -0.0993 | 0.596 | 1.22 | 0.766 | 1.3 | 0.647 | 1.08 | 1.78 | 1.13 | 0.139 | 0.732 | 0.583 | 0.393 | -0.154 | 0.899 | 0.717 | 0.229 (inactive)
O=C1C[C@@](C(=O)NCCN2CCOCC2)(c2ccc([N+](=O)[O-])cc2)[C@@H](c2ccc(CO)cc2I)N1C1CCCCC1 | 0.614 | 0.142 (inactive) | -0.095 | -0.14 | 0.659 | 1.74 | 1.07 | 0.761 | 0.473 | 0.416 | 1.27 | 1.24 | 0.211 | -0.415 | 1.15 | 0.94 | 1.8 | 0.992 | 0.308 | 1.35 (inactive)
COc1cc(OC)c(C(O)C2C=CC3C(=O)N(c4ccccc4)C(=O)C3N2Nc2ccccc2)cc1Br (stereo not given) | 0.911 | -0.565 (inactive) | 0.245 | -0.117 | 0.457 | 1.33 | 0.468 | 1.19 | -1.07 | 1.1 | 1.95 | 1.18 | 0.531 | 0.454 | 0.461 | -0.179 | -0.267 | 0.387 | 0.126 | -0.229 (inactive)
